Screening data from PubChem BioAssay.
Most compounds without a hit are left out; they make up all but 3.3% or so of the library.
Mcl-1 Bim block – inhibitors of Bim peptide binding to Mcl-1, primary screen, biochemical, bead-based flow cytometry, multiplex. Induced myeloid leukemia cell differentiation protein Mcl-1 (Homo sapiens), Q07820. Bim peptide-Mcl-1 binding. inhibition, % at 10 µM. hit rate 0.1% among 190,000; in the data active = inhibition above about 40%
eIF4E 4G PPI – eIF4E–eIF4G protein interaction inhibitors, primary screen, biochemical, uHTS, TR-FRET, eIF4GI fragment | inhibition, % at 21.7 µM | TR-FRET eIF4E-eIF4GI(517-606) binding, 2 h | AID 782, 2007 | Eukaryotic translation initiation factor 4E (Mus musculus) + Eukaryotic translation … | hit rate 0.37% among 220,000
Mcl1 Bid PPI – Mcl-1/Bid binding inhibitors, primary screen, biochemical, TR-FRET, 1536-well; Induced myeloid leukemia cell differentiation protein Mcl-1 (Homo sapiens), Q07820; TR-FRET Mcl-1/Bid-Dy647 peptide binding; inhibition, % at 21.7 µM; hit rate 0.97% among 220,000; AID 1021, 2008;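 active = compounds that cut the binding signal by more than half at the single screening dose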;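 also: His-tagged Mcl-1 with europium anti-His antibody binding Bid BH3 peptide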
Mcl1-Noxa inh – Mcl-1/Noxa binding inhibitors, primary screen, biochemical, TR-FRET, 1536-well; inhibition, % at 21.7 µM; TR-FRET Mcl-1/Noxa peptide binding, 2 h; hit rate 1.5% among 220,000;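 active = compounds that cut the protein-peptide binding signal by more than 50% relative to plate controls in a single-dose test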;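 also: His-tagged Mcl-1 with rhodamine Noxa BH3 peptide and terbium anti-His antibody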
14-3-3 Bad PPI – inhibitors of 14-3-3 zeta/Bad binding, primary screen, biochemical, TR-FRET, bovine 14-3-3 zeta | inhibition, % at 21.7 µM | TR-FRET 14-3-3zeta/Dy647-pBad peptide displacement, 1 h | hit rate 0.71% among 220,000 | AID 781, 2007 | 14-3-3 protein zeta/delta (Bos taurus), P63103;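 active = inhibition above about 70%, limit read from the data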
Target sequence (P63103 whole entry, looked up): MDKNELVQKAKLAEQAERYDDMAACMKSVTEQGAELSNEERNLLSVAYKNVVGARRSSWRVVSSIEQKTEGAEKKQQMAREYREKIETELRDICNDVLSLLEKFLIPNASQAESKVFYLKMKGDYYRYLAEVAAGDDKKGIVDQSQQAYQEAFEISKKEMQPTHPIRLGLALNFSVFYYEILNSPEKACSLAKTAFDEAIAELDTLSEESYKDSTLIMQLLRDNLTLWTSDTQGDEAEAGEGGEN
NCF1 inh – p47phox/p22phox peptide binding inhibitors, primary screen, biochemical, uHTS, NADPH oxidase regulatory subunit. hit rate 0.53% among 220,000. Neutrophil cytosol factor 1 (Homo sapiens), P14598. AID 1274, 2008. fluorescence polarization, 2 h. inhibition, % at 24.7 µM
Numbers stand for hits; - = inactive; . = no result given.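 The calls were made as follows, unless noted: active = inhibition above about 30% (limit read from the data); inactive = the rest.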

SMILES	Mcl-1 Bim block	eIF4E 4G PPI	Mcl1 Bid PPI	Mcl1-Noxa inh	14-3-3 Bad PPI	NCF1 inh
CCN(CC)c1ccc(NC(=O)Nc2ccc(C(C)=O)cc2)cc1	-	-	-	97	-	-
CN(C)S(=O)(=O)c1ccc(C(=O)NCCN2C(=O)S/C(=C\c3cccnc3)C2=O)cc1	-	-	-	-	-	-
Cn1cc(/C=C2\SC(=O)NC2=S)c2ccccc21	-	-	-	-	-	-
Cc1cccc(-n2cc(-c3ccccc3)c3c(NN4CCOCC4)ncnc32)c1	-	-	-	-	-	-
COc1ccc(CCNC(=O)c2ccc(CNS(=O)(=O)c3ccc(C(C)(C)C)cc3)cc2)cc1OC	-	-	97.4	-	-	-
O=C(Nc1nnc(SCc2c(Cl)cccc2Cl)s1)c1ccc2ncsc2c1	-	-	-	-	92.6	-
C#CCOCCOCCOCCNc1nc(N2CCN(C(=O)[C@H](C)n3cc(CCCN=C(N)N)nn3)CC2)nc(N2CCN(C(=O)[C@H](C)n3cc(CCCN=C(N)N)nn3)CC2)n1	-	-	-	-	-	-
Cc1cc(-c2csc(NC(=O)c3ccc(=O)n(C)n3)n2)c(C)n1CC1CCCO1 (centres undefined)	-	-	-	54	-	-
NC(=O)C1(C(N)=O)OC1c1ccc(Cl)c(Cl)c1 (centres undefined)	.	-	-	-	-	-
CCOc1ccc(CC(=O)NNC(=S)NC)cc1Br	.	-	-	-	-	-
O=C1CN(C(=O)COC(=O)CNS(=O)(=O)/C=C/c2ccccc2)c2ccccc2N1	-	-	58	-	-	-
NS(=O)(=O)c1ccc(NNC(=O)c2sccc2Cl)cc1	.	-	-	-	-	-
CC(=O)N1CC(=O)N=C1SCC(=O)Nc1nc(C)c(-c2ccccc2)s1	-	-	-	-	-	-
Cc1ccc(-c2nn(-c3ccccc3)cc2NC(=O)CCl)cc1	-	-	-	-	-	-
CCOc1ccc(S(=O)(=O)n2cc(F)c(=O)[nH]c2=O)cc1	-	-	-	-	-	-
CNC(=O)c1csc(-c2ccc(Cl)cc2)n1	-	-	-	-	-	-
NC(=S)Nc1ccc(F)cc1F	.	-	77	-	-	-
O=C(NNC(=S)NCc1ccc(Cl)cc1)c1ccc2c(c1)OCO2	-	-	-	-	-	-
Cn1c2ccccc2c2cnn(CC(=O)Nc3ccccc3Br)c(=O)c21	.	-	-	-	74	-
CC1=NN(c2nc(-c3ccc(C)cc3)cs2)C(=O)C1N=Nc1cccc(C)c1 (centres undefined)	-	-	-	-	-	-
COc1ccc(N=Cc2cc(Cc3ccccc3Cl)cc([N+](=O)[O-])c2O)cc1OC	-	-	-	61.4	-	-
O=S1(=O)c2ccccc2N=NN1Cc1ccc(Cl)c(Cl)c1	-	-	-	77.4	-	-
O=c1oc2ccc(Cl)cc2cc1-c1nnc(Nc2cccc(C(F)(F)F)c2)s1	-	-	-	-	-	-
CCN(CC)S(=O)(=O)c1ccc(C)c(NC(=S)NNC(=O)C2CC2)c1	-	-	-	-	-	-
Cc1cc(/C=C(/C#N)c2nc3ccccc3[nH]2)c(C)n1-c1cc(C(=O)O)cc(C(=O)O)c1	-	-	-	52	-	-
O=C(/C=C\c1ccco1)c1ccc(NC(=O)c2ccco2)cc1	-	-	-	75.7	-	-
CCOC(=O)c1cc(C#N)c(SCC(=O)OC)[nH]c1=O	.	-	72	-	-	-
CN(C)S(=O)(=O)c1cccc(NC(=O)COC(=O)c2cc3ccccc3oc2=O)c1	.	-	80.3	-	-	-
COc1ccccc1-c1nn2c(-c3ccco3)nnc2s1	-	-	-	-	88.8	-
